Key:
[1] = biological target: Sphingosine kinase 1 (Homo sapiens) (UniProt Q9NYA1); conditions: at 1 µM;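 note: mean SPHK1 inhibition value reported from the GSK PKIS kinase panel screen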
[2] = biological target: T1, Sphingosine kinase 2 (Homo sapiens) (UniProt Q9NRA0); conditions: at 0.1 µM
T1 sequence (whole entry): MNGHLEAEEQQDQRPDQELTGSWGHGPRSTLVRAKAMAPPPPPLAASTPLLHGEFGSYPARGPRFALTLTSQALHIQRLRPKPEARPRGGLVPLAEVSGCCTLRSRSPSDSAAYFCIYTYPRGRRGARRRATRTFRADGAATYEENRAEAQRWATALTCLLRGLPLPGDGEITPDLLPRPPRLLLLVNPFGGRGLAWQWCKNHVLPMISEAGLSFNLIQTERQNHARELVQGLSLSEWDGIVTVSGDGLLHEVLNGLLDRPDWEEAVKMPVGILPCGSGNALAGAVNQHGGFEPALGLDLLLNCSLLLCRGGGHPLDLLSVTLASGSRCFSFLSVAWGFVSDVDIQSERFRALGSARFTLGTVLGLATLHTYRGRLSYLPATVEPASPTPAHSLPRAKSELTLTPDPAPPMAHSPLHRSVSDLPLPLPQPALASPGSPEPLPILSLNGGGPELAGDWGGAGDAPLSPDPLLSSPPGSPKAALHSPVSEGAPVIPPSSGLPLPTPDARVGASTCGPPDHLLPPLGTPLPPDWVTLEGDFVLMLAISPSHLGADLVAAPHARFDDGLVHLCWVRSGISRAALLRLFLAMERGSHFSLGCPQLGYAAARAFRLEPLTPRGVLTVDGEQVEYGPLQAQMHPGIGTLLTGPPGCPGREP

[3] = biological target: T1, Sphingosine kinase 2 (Homo sapiens); conditions: at 1 µM
[4] = biological target: Casein kinase II subunit alpha (Homo sapiens) (UniProt P68400); conditions: at 0.1 µM
[5] = biological target: Casein kinase II subunit alpha (Homo sapiens) (UniProt P68400); conditions: at 1 µM
[6] = biological target: T2, Inhibitor of nuclear factor kappa-B kinase subunit alpha (Homo sapiens) (UniProt O15111); conditions: at 0.1 µM
T2 sequence (whole entry): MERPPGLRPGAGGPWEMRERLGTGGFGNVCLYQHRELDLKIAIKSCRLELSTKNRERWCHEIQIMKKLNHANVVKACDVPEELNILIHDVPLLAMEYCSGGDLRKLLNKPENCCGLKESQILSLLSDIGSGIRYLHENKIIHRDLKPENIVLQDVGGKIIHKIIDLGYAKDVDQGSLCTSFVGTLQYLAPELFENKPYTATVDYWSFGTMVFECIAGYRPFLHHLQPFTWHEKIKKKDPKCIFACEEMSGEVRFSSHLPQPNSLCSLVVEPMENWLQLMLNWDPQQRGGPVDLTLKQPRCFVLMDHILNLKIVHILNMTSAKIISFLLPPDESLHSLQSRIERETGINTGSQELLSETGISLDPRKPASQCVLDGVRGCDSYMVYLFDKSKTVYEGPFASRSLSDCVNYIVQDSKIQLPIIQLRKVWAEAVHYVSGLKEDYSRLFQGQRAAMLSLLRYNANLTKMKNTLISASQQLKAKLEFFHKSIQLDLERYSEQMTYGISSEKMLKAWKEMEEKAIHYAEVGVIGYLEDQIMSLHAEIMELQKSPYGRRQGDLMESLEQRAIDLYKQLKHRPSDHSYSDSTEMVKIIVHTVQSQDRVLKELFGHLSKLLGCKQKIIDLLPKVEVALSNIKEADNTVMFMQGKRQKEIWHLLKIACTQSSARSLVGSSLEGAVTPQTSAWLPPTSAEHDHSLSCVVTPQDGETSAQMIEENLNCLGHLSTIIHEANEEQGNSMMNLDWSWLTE

[7] = biological target: T2, Inhibitor of nuclear factor kappa-B kinase subunit alpha (Homo sapiens); conditions: at 1 µM
[8] = biological target: T3, Inhibitor of nuclear factor kappa-B kinase subunit beta (Homo sapiens) (UniProt O14920); conditions: at 0.1 µM
T3 sequence (whole entry): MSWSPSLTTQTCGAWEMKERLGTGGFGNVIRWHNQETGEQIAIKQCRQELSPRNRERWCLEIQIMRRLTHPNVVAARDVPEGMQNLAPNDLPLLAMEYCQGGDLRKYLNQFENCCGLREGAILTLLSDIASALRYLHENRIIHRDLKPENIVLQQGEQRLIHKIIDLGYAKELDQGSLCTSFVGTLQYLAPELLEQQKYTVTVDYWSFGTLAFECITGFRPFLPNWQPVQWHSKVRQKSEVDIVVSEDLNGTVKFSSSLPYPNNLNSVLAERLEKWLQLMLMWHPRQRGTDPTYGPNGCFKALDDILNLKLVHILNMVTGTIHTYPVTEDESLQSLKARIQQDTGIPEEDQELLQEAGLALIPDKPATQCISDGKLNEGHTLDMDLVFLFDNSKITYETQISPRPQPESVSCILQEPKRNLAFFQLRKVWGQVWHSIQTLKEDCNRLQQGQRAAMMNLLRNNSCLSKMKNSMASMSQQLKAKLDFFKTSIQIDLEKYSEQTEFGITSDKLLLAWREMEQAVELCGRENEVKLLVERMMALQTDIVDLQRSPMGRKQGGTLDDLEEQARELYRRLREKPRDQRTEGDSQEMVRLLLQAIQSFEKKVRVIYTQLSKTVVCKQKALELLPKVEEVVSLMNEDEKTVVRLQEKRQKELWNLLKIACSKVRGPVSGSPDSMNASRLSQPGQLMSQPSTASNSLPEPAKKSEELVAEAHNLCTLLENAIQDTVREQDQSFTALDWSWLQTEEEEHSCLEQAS

[9] = biological target: T3, Inhibitor of nuclear factor kappa-B kinase subunit beta (Homo sapiens); conditions: at 1 µM
[10] = biological target: T4, Inhibitor of nuclear factor kappa-B kinase subunit epsilon (Homo sapiens) (UniProt Q14164); conditions: at 0.1 µM
T4 sequence (whole entry): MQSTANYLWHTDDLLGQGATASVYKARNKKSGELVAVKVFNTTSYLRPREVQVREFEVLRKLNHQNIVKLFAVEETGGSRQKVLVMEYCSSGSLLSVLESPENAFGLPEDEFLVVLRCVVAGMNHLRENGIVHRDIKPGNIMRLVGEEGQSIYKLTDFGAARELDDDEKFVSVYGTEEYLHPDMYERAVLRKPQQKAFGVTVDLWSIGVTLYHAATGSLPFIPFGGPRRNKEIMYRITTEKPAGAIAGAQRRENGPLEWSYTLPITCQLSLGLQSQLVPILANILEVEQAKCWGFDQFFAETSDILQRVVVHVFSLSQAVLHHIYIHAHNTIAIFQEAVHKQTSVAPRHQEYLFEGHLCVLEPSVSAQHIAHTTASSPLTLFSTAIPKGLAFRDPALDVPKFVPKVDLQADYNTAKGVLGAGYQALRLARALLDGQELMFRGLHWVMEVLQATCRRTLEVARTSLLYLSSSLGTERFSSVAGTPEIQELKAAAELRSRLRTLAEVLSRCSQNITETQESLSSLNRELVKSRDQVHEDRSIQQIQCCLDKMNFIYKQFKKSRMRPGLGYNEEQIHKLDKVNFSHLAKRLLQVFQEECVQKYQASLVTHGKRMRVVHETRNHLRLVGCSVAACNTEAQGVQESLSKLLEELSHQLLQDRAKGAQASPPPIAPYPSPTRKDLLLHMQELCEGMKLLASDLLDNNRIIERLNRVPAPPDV

[11] = biological target: T4, Inhibitor of nuclear factor kappa-B kinase subunit epsilon (Homo sapiens); conditions: at 1 µM
[12] = biological target: T5, Serine/threonine-protein kinase Nek1 (Homo sapiens) (UniProt Q96PY6); conditions: at 0.1 µM
T5 sequence (whole entry): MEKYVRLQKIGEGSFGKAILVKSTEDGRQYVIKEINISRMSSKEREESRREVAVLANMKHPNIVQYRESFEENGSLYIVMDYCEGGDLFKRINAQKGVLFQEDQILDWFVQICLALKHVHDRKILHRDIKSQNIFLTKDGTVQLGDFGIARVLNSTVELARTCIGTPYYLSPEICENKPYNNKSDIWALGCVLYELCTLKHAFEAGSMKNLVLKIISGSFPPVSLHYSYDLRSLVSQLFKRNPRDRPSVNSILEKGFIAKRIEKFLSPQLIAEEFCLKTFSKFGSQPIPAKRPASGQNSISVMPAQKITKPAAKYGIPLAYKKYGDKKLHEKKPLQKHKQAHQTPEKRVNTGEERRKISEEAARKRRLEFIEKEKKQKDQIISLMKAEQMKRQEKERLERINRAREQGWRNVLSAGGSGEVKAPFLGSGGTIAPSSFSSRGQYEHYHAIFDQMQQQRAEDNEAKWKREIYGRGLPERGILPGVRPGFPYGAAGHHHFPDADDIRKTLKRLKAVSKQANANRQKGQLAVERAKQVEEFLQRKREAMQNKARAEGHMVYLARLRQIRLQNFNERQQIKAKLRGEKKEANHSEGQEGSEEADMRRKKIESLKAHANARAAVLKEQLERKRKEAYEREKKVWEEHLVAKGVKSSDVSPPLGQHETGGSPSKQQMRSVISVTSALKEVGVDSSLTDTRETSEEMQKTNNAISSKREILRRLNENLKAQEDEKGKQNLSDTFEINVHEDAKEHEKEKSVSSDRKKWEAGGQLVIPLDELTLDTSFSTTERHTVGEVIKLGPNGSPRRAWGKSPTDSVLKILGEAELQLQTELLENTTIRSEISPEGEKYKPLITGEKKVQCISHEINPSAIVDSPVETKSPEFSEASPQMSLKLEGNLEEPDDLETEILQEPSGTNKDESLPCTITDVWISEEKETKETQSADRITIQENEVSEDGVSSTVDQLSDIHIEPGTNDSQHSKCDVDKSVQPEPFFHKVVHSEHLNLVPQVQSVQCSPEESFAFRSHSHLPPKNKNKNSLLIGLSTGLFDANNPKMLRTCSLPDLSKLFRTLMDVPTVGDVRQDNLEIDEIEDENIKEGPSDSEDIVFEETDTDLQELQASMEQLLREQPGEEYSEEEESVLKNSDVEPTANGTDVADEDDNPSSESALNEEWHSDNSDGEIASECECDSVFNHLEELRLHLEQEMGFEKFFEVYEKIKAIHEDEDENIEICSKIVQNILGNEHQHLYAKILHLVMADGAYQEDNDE

[13] = biological target: T5, Serine/threonine-protein kinase Nek1 (Homo sapiens); conditions: at 1 µM
[14] = biological target: T6, Serine/threonine-protein kinase Nek2 (Homo sapiens) (UniProt P51955); conditions: at 0.1 µM
T6 sequence (whole entry): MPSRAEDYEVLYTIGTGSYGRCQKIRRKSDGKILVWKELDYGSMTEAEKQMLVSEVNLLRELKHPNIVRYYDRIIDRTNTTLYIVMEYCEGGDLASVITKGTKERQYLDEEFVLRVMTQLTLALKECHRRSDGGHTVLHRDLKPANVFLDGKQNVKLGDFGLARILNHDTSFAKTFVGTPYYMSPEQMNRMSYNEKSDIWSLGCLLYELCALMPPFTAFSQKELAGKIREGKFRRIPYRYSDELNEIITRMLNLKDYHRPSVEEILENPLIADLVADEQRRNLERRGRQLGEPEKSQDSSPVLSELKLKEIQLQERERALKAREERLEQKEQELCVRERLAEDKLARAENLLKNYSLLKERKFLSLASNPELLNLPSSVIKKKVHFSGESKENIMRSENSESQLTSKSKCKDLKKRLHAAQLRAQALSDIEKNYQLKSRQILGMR

[15] = biological target: T6, Serine/threonine-protein kinase Nek2 (Homo sapiens); conditions: at 1 µM
[16] = biological target: Serine/threonine-protein kinase Nek6 (Homo sapiens) (UniProt Q9HC98); conditions: at 0.1 µM
[17] = biological target: Serine/threonine-protein kinase Nek6 (Homo sapiens) (UniProt Q9HC98); conditions: at 1 µM
[18] = biological target: Serine/threonine-protein kinase Nek7 (Homo sapiens) (UniProt Q8TDX7); conditions: at 0.1 µM
[19] = biological target: Serine/threonine-protein kinase Nek7 (Homo sapiens) (UniProt Q8TDX7); conditions: at 1 µM
[20] = biological target: T7, Serine/threonine-protein kinase Nek9 (Homo sapiens) (UniProt Q8TD19); conditions: at 0.1 µM;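 note: reported value is the mean percent inhibition of NEK9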
T7 sequence (whole entry): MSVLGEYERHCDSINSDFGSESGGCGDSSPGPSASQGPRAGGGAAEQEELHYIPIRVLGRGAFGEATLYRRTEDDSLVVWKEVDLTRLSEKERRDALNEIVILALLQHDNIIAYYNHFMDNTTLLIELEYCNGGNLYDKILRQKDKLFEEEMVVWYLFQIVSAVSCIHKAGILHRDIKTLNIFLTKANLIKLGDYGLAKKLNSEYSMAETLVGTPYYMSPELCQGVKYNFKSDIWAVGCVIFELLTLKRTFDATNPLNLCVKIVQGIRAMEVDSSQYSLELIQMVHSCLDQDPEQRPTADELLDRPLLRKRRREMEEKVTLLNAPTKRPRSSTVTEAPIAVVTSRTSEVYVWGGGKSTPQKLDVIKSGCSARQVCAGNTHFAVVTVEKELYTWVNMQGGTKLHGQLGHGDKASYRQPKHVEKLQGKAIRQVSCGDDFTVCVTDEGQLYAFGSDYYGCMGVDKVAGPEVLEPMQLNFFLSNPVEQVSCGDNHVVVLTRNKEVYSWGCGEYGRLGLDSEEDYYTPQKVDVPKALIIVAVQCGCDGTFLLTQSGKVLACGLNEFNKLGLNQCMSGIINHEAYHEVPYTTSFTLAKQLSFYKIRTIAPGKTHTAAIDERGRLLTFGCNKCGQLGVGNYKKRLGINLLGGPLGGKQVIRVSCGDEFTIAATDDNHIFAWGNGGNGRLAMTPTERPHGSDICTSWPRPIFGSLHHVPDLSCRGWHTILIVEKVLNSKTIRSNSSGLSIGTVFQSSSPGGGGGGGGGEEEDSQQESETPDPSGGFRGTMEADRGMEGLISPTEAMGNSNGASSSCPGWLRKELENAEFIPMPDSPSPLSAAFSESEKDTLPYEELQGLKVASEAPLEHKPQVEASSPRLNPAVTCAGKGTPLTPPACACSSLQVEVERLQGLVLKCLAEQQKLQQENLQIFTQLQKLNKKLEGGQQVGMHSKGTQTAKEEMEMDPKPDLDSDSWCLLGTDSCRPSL

Casein kinase II subunit alpha (Homo sapiens), sequence (P68400 whole entry, looked up): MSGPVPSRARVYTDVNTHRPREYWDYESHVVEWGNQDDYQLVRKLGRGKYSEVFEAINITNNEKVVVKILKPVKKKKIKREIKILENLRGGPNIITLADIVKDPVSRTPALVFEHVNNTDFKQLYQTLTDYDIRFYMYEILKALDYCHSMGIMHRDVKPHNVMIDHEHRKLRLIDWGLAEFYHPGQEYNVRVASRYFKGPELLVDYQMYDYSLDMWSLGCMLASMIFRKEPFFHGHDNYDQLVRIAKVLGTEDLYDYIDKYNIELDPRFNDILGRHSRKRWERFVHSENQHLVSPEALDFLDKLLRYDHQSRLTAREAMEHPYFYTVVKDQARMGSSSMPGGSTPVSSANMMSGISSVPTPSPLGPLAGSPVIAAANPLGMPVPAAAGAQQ
Serine/threonine-protein kinase Nek6 (Homo sapiens), sequence (Q9HC98 whole entry): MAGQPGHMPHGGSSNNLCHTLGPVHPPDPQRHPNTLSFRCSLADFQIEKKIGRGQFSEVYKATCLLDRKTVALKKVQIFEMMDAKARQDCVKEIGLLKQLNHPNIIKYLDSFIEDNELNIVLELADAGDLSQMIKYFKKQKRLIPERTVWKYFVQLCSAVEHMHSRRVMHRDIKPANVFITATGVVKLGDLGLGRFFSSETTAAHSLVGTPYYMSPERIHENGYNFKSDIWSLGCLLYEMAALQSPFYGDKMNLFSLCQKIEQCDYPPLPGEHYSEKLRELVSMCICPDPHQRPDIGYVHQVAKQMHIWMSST
Serine/threonine-protein kinase Nek7 (Homo sapiens), sequence (Q8TDX7 whole entry, looked up): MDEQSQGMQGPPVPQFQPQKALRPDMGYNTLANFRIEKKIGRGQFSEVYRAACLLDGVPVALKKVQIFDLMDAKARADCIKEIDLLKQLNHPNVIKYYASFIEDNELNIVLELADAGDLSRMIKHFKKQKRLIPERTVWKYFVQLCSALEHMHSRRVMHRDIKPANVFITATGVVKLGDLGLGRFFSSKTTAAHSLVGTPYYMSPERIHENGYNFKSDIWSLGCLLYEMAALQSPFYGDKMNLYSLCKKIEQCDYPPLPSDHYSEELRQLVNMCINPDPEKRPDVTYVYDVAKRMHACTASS
Sphingosine kinase 1 (Homo sapiens), sequence (Q9NYA1 whole entry): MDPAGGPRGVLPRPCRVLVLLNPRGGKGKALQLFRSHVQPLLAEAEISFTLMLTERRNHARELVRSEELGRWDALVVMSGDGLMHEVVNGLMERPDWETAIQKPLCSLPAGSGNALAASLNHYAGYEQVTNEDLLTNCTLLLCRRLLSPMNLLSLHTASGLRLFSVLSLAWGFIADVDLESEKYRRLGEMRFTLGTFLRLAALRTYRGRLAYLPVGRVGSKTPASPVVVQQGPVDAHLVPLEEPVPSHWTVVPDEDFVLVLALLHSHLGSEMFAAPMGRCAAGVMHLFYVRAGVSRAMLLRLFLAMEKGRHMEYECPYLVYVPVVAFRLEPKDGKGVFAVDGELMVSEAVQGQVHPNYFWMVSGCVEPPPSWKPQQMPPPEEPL

Compound | inhibition [1] [%] | inhibition [2] [%] | inhibition [3] [%] | inhibition [4] [%] | inhibition [5] [%] | inhibition [6] [%] | inhibition [7] [%] | inhibition [8] [%] | inhibition [9] [%] | inhibition [10] [%] | inhibition [11] [%] | inhibition [12] [%] | inhibition [13] [%] | inhibition [14] [%] | inhibition [15] [%] | inhibition [16] [%] | inhibition [17] [%] | inhibition [18] [%] | inhibition [19] [%] | inhibition [20] [%]
CCS(=O)(=O)c1ccc(OC)c(Nc2ncc(-c3cccc(-c4ccccc4F)c3)o2)c1 | 0.74 | 0.06 | -2.48 | 1.79 | 4.95 | 3.18 | 3.18 | 0.01 | -1.42 | -1.02 | 0.08 | 1.03 | 1.67 | 0.99 | -0.68 | 1.36 | -2.09 | 1.63 | -0.61 | -0.87
COc1cc2ncn(-c3cc(OCCc4ccccc4)c(C(N)=O)s3)c2cc1OC | -2.62 | -3.06 | 0.29 | 1.36 | -0.04 | 6.65 | 1.12 | 3.03 | 0.18 | 2.79 | 2.69 | 1.71 | 1.3 | 2.3 | 4.49 | -0.94 | 1.69 | 3.01 | 2.45 | 1.66

Reference: ChEMBL document CHEMBL1961873, “Compounds: GSK PKIS; Assays: Nanosyn kinase panel” (2012)
